Publication PMC4336329 (PLoS ONE, 2015)
Hit rate of the full screen: of about 310,000 compounds, about 14,000 (4.5%) showed an effect of 50% or more. Effects have a minus sign here. The full list was thinned out, with strong results kept by preference.

target: human ether-à-go-go-related gene (hERG) potassium channel (human, UniProt Q12809); test: primary screen, population patch clamp on CHO cells stably expressing hERG; higher = less effect of the substance
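Note: peak tail current of the secondary pulse compared with the same well before compound.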

Chain of human ether-à-go-go-related gene (hERG) potassium channel (Q12809 whole entry, looked up): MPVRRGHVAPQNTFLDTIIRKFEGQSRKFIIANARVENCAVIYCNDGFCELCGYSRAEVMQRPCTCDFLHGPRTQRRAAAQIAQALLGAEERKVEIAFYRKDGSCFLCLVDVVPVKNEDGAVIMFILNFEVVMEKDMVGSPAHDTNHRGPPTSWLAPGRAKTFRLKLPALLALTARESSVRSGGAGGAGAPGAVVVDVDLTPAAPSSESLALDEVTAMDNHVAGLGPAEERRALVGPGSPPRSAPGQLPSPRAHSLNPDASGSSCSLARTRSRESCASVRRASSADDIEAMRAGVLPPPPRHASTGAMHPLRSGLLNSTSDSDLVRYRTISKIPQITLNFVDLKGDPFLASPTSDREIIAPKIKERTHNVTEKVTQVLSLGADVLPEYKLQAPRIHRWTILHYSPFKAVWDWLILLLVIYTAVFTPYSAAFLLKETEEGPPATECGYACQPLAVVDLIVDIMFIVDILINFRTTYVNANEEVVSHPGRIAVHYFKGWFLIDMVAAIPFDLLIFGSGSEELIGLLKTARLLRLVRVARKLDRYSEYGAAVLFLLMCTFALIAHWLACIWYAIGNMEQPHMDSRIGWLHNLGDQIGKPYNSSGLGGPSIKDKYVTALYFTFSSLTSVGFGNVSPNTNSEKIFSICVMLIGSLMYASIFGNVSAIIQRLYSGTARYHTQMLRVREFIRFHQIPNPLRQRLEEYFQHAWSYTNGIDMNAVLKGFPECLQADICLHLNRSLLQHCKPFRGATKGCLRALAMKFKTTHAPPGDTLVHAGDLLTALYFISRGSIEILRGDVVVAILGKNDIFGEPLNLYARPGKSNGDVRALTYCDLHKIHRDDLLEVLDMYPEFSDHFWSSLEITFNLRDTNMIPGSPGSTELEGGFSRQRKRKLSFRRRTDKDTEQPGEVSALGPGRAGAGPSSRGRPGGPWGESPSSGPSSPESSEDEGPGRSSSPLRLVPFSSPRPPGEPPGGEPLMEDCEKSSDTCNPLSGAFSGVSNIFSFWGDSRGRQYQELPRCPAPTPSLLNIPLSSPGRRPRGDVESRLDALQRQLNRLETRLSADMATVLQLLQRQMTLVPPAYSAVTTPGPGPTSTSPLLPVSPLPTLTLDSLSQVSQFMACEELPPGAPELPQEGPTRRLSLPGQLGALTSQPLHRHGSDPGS

| Structure (SMILES) | hERG current change (%, negative = inhibition) at 10uM [%] |
| --- | --- |
| CCc1cc2c(=O)nc3n(c2s1)Cc1ccccc1/C3=C(/O)c1ccc(F)cc1 | -3.7 |
| O=S1(=O)c2cccc3cccc(c23)N1Cc1nnc(-c2ccccc2Br)o1 | -9.83 |
| O=C(Cc1ccccc1)Nc1nnc(-c2cccc([N+](=O)[O-])c2)s1 | 5.44 |
| O=C(Cn1c(C(=O)NCCCN2CCOCC2)cc2sccc21)c1ccccc1 | -16.5 |
| CN1CCN(C(=O)C2=C[C@@H](c3ccccc3)C[C@@H](OCCCCO)O2)CC1 | -6.11 |
| Cc1cccc2cc(C#N)c(N3CCN(C)CC3)nc12 | -46 |
| O=C(CC1C(=O)NCCN1C(=O)c1ccc([N+](=O)[O-])cc1)Nc1cccc(Cl)c1 (centres unmarked) | -40.4 |
| CCCc1nn(C)c2c(=O)[nH]c(-c3ccccc3OCC)nc12 | 7.87 |
| CCCNS(=O)(=O)c1ccc(OCC(=O)N2CCc3ccccc3C2)c(C)c1 | -65.9 |
| CC(C)(C)NC(=O)CSc1nnc(-c2ccco2)n1Cc1ccco1 | -5.83 |
| CCOC(=O)N1CCN(C(=O)c2c[nH]c3ccc(S(=O)(=O)N(C)c4ccccc4C)cc3c2=O)CC1 | -1.1 |
| NCCNC(=O)c1c(NC(=O)c2ccccc2)sc2c1CCCC2 | 15.4 |
| CC1(C)Cc2c(cnn2-c2cccc(F)c2)C(NC(=O)c2csnn2)C1 (centres unmarked) | -78.3 |
| CCOCCCNC(=O)CCNS(=O)(=O)c1ccc(C)cc1 | 3.47 |
| CCN(CC)C(C(=O)Nc1ccc(C(C)C)cc1)c1ccc2c(c1)OCO2 (centres unmarked) | -9.99 |
| CC(C)[C@H](CN(N=O)[C@@H](Cc1ccccc1)CN(C)N=O)N(CCc1ccccc1)N=O.[Na+] | -0.676 |
| O=C(NCC(c1cccnc1)N1CCN(c2ccc(F)cc2)CC1)c1ccccc1 (centres unmarked) | -40.2 |
| CS(=O)(=O)N1CCN(c2ccccc2NC(=O)c2ccc(Br)o2)CC1 | -36.3 |
| COc1ccc(C(C)=O)cc1COC(=O)c1ccc(N)c([N+](=O)[O-])c1 | 35.1 |
| Fc1ccc(SCCc2ccncc2)cc1 | -29.9 |
| Cc1nn(-c2ccccn2)c2nc(-c3cccs3)cc(C(=O)NCc3ccco3)c12 | -67.3 |
| COc1cc(CSc2nnnn2-c2ccc(C)cc2)cc(OC)c1OC | 8.81 |
| CC1CCC(NC(=O)CCCn2sc3ccccc3c2=O)CC1 (centres unmarked) | 15.4 |
| CCc1ccccc1NC(=O)C/C(C)=N/NC(=O)COc1ccccc1C | 9.02 |
| CN(C)C1=NC[C@H](Cc2ccccc2)N1CCCC1CCCCC1 | -70.8 |
| COc1cc2c(cc1OC)CN(CCOc1ccc(Br)cc1)CC2 | -68.8 |
| CC(=O)N1N=C(c2ccc(C)cc2)CC1c1ccc2c(c1)OCO2 (centres unmarked) | -30.1 |

| Structure (SMILES) | hERG current change (%, negative = inhibition) at 10uM [%] |
| --- | --- |
| Cl.O=C(c1ccco1)N1CCN(C(c2ccccc2F)c2nnnn2CC2CCCO2)CC1 (centres unmarked) | -17.2 |
| COc1cc2c(cc1OC)CN(C(=O)c1cc(Cl)nc(Cl)c1)CC2 | 12.1 |
| O=C(O)c1ccc(COc2ccc3c4c(c(=O)oc3c2)CCC4)o1 | 21.4 |
| CC1(C)Cc2c(sc3nc(NCCN4CCOCC4)n4ncnc4c23)CO1 | -5.72 |
| CCCCNCCOCCOc1ccccc1-c1ccccc1.O=C(O)C(=O)O | -50.1 |
| O=c1[nH]c(=S)[nH]c2scc(-c3ccc(Br)cc3)c12 | 16.3 |
| O=C(CCl)Nc1cccc(Oc2ccccc2)c1 | -22.4 |
| CCCC(=O)OCCn1c(Br)nc2c1c(=O)[nH]c(=O)n2C | 16.9 |
| Cc1ccsc1-c1nc(CN2CCCC2c2ccc(F)cc2)c(C)o1 (centres unmarked) | 24.9 |
| O=C(O)COc1cccc2nsnc12 | 4.42 |
| CCOC(=O)c1ccc(Nc2c(OCC)c(=O)c2=O)cc1 | -15.4 |
| CC(=O)NC(=S)Nc1cc(C(=O)O)ccc1Cl | -64.9 |
| CCOC(=O)N1CCN(Cc2nc3cc(NC(=O)c4cccs4)ccc3n2CC)CC1 | -55.3 |
| C/C(=N/NC(=O)CNC(=O)c1ccco1)c1ccco1 | 2.11 |
| CCN1CCCC1CNCC(=O)Nc1ccc(OC(F)(F)F)cc1.O=C(O)C(=O)O (centres unmarked) | -70.7 |
| CCc1sc2nc(SCC(=O)Nc3cc(C)on3)n(-c3cccc(OC)c3)c(=O)c2c1C | 10.2 |
| O=C(c1ccc2nc(N3CCOCC3)sc2c1)N1CCN(C(=O)c2ccco2)CC1 | -47.4 |
| COc1ccccc1NS(=O)(=O)c1ccc2oc(SC)nc2c1 | 2.84 |
| CC(C)OC(=O)c1ccc(NC(=O)Cn2c(-c3nonc3N)nc3ccccc32)cc1 | 18.4 |
| CSc1ccccc1NC(=O)Cc1ccccc1 | 13.8 |
| CCn1c(SCC(=O)Nc2nc3ccc(OC)cc3s2)nnc1-c1ccoc1C | -32.3 |
| CCc1nnc(NC(=O)c2cc(S(=O)(=O)N(CC)CC)ccc2Cl)s1 | -7.31 |
| CCOC(=O)/C(C#N)=C/c1cn(CCC(=O)O)nc1-c1ccc(F)cc1 | 4.24 |
| COC(=O)CN(c1nc(C)cc(OC)n1)S(=O)(=O)c1ccc(C)cc1 | -8.25 |
| O=c1c(Cl)c(N2CCOCC2)cnn1-c1ncc(C(F)(F)F)cc1Cl | 5.44 |
| O=C(CCN1C(=O)c2ccccc2C1=O)N1CCN(C(=O)c2ccccc2)CC1 | 0.00878 |
| CCOC(=O)c1c(NC(=O)COc2ccccc2F)sc2c1CC(C)(C)NC2(C)C | 5.17 |

| Structure (SMILES) | hERG current change (%, negative = inhibition) at 10uM [%] |
| --- | --- |
| O=C(O)C(=O)O.c1ccc2c(OCCCCN3CCOCC3)cccc2c1 | 10.7 |
| CN(C)CCN(C)Cc1ccccc1Sc1cccc2ccccc12.Cl | -65.3 |
| COCCCNC(=O)CN(c1ccc(Cl)c(Cl)c1)S(C)(=O)=O | -10.9 |
| Cc1cccn2c(=O)c3cc(C#N)c(=NC(=O)c4cccnc4)n(CC4CCCO4)c3nc12 (centres unmarked) | -51.1 |
| O=[N+]([O-])c1cccc(S(=O)(=O)N2CCC(c3nc(-c4ccncc4)no3)CC2)c1 | 1.54 |
| Cl.O[C@@H](c1cc(C(F)(F)F)nc2c(C(F)(F)F)cccc12)[C@H]1CCCCN1 | 6.31 |
| CCOC(=O)N1CCN(Cc2nc3cc(NC(=O)C(C)C)ccc3n2CC)CC1 | 14.3 |
| CCCn1c(SCC(=O)Nc2ccc(C(=O)Nc3ccccc3OC)cc2)n[nH]c1=O | 11.9 |
| CC(C)c1cc(-c2cc(C(=O)Nc3ccccc3)on2)nc(NCC2CC2)n1 | 10.3 |
| CCOC(=O)C1(CCOC)CCN(C(=O)Cc2ccc3ccccc3c2)CC1 | -0.72 |
| Cc1ccc(C(=O)OCC(=O)Nc2ccccc2)cc1NC(=O)c1ccco1 | -4.37 |
| CC(CCN1CCN(CCO)CC1)c1ccccc1 (centres unmarked) | 9.32 |
| c1ccc(CN2CCN(CCCNc3ccc4nnc(-c5ccccc5)n4n3)CC2)cc1 | -59.7 |
| Cc1ccc(S(=O)(=O)NCc2ccccc2)cc1C(=O)N(C)Cc1ccc(F)cc1 | 5.11 |
| OCCC#Cc1ccc(CN2CCN(CCc3ccccc3)C(CCO)C2)cc1 (centres unmarked) | -20.7 |
| COc1cccc(CNc2ncc(-c3ccccc3)n2C)c1 | -35.6 |
| O=C(NNC(=O)C1CCN(Cc2ccccc2)CC1)c1cccc(Cl)c1 | -14 |
| Cc1ccc(C(=O)N2CCN(C(=O)c3ccccc3)C2c2ccc(N(C)C)cc2)cc1 (centres unmarked) | -50.8 |
| O=C(CCS(=O)(=O)c1ccccc1)N1CCN(c2ccc(F)cc2)CC1 | -35.9 |
| COc1ccc(C(=O)Nc2ccc(N3CCCCCC3)cc2)cc1S(=O)(=O)N1CCOCC1 | -40.1 |
| COc1ccc(S(N)(=O)=O)cc1C(=O)NCCCN1CCN(c2ccc(C)cc2)CC1 | -50.7 |
| COc1ccc(/C=N/NC(=O)c2ccn[nH]2)cc1CN1CCOCC1 | -14.8 |
| O=C(c1ccc2c3c(cccc13)CC2)C1CCCN(Cc2cccnc2)C1 (centres unmarked) | -63.4 |
| C=CCN(c1ccc(C(=O)NCCc2ccccc2)cc1)S(C)(=O)=O | -6.23 |
| O=C(c1cccs1)N1CCN(S(=O)(=O)c2ccccc2)CC1 | -6.98 |
| CCC(=O)c1ccc(OCC(O)CN2CCN(c3cccc(C(F)(F)F)c3)CC2)cc1 (centres unmarked) | -55.2 |
